More than one record can exist for a structure, and the calls need not agree. Calls of active or inactive are those of the source. The calls were made as follows: active = hit-call score of the fitted dose curve at least 0.9, where 1 is the maximum; inactive = score below 0.9.
Assay: ATG_M_32_CIS: Attagene CIS-FACTORIAL HepG2 Assay for M32 Transcription Factor (Internal Marker) (AID 2282949);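 also: background control marker of the multiplexed CIS panel rather than a real target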
Settings: HepG2 Attagene cis-factorial M32 reporter, mRNA; actives raise or lower the signal
How it was run: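 Fluorescent capillary electrophoresis peaks of HpaI-digested, FAM-labelled RT-PCR reporter products give the signal. Source: transiently transfected human liver HepG2 cells, 24 h after chemical dosing; bidirectional fitting against DMSO.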

Row | SMILES | outcome | AC50
1 | COc1cc(-c2ccc(N)c(OC)c2)ccc1N | inactive | –
2 | CCSC(C)CC1CC(=O)C(C(CC)=NOC/C=C/Cl)=C(O)C1 (stereo not given) | inactive | –
3 | CC(=O)C=C(C)C | inactive | –
4 | CCC(=O)c1ccccc1 | inactive | –
5 | CN(C)N=O | inactive | –
6 | CCc1ccccc1N | inactive | –
7 | BrCCBr | inactive | –
8 | C[C@]12CC[C@H](O)CC1=CC[C@@H]1[C@@H]2CC[C@]2(C)C(=O)CC[C@@H]12 | inactive | –
9 | Nc1cccc2ccccc12 | inactive | –
10 | O=Cc1cccc(Oc2ccccc2)c1 | inactive | –
11 | O=CC=O | inactive | –
12 | CCC[CH2][Sn]([CH2]CCC)([CH2]CCC)[O]C(=O)c1ccccc1 | inactive | –
13 | O=[N+]([O-])c1ccc2c3c(cccc13)CC2 | inactive | –
14 | C[C@H]1O[C@@H](O[C@H]2[C@@H](O)C[C@H](O[C@H]3[C@@H](O)C[C@H](O[C@H]4CC[C@@]5(C)[C@H](CC[C@@H]6[C@@H]5CC[C@]5(C)[C@@H](C7=CC(=O)OC7)CC[C@]65O)C4)O[C@@H]3C)O[C@@H]2C)C[C@H](O)[C@@H]1O | inactive | –
15 | O=C/C=C/c1ccccc1 | inactive | –
16 | Clc1ccc(C2(Cn3cncn3)CC(Br)CO2)c(Cl)c1 (stereo not given) | inactive | –
17 | Clc1ccc(COC(Cn2ccnc2)c2ccc(Cl)cc2Cl)cc1 (stereo not given) | inactive | –
18 | CCCCCCCCC(=O)NCc1ccc(O)c(OC)c1 | inactive | –
19 | Nc1ccc(-c2ccc(N)c(Cl)c2)cc1Cl | inactive | –
20 | CCC1(c2ccc(N)cc2)CCC(=O)NC1=O (stereo not given) | inactive | –

Row | SMILES | outcome | AC50
21 | Oc1ccc(-c2ccccc2)cc1 | inactive | –
22 | CCCCCCCCCl | inactive | –
23 | CC(=O)[O][Hg][c]1ccccc1 | inactive | –
24 | O=C(O)C(Cl)(Cl)Cl | inactive | –
25 | CC(C)(c1ccccc1)c1ccc(O)c(C(C)(C)c2ccccc2)c1 | inactive | –
26 | COC[C@H](C)N(C(=O)CCl)c1c(C)csc1C | inactive | –
27 | CC(=[OH+])/C=C(/C)[O-].CC(=[OH+])/C=C(/C)[O-].CC(=[OH+])/C=C(/C)[O-].[Fe] | inactive | –
28 | CCCCCCCCc1ccc(O)cc1 | inactive | –
29 | C[C@H]1CCCC(=O)CCC/C=C/c2cc(O)cc(O)c2C(=O)O1 | inactive | –
30 | O=C(O)C(F)(F)C(F)(F)C(F)(F)C(F)(F)C(F)(F)C(F)(F)C(F)(F)C(F)(F)C(F)(F)C(F)(F)F | inactive | 160 µM (active)
31 | Cc1ccc2ccccc2c1C | inactive | –
32 | O=S(=O)(c1ccc(Cl)cc1)c1ccc(Cl)cc1 | inactive | –
33 | CC(C)(C)c1cc(O)ccc1O | inactive | –
34 | COC(=O)Cc1ccccc1 | inactive | –
35 | COC(=O)c1sccc1S(=O)(=O)NC(=O)Nc1nc(C)nc(OC)n1 | inactive | –
36 | O=C(O)C(F)(F)C(F)(F)C(F)(F)C(F)(F)C(F)(F)C(F)(F)F | inactive | –
37 | N#CCCO | inactive | –
38 | C[C@]12CCC(=O)C[C@@H]1CC[C@@H]1[C@@H]2CC[C@]2(C)[C@@H](O)CC[C@@H]12 | inactive | –
39 | CCc1ccccc1C | inactive | –

Assay: ATG_M_06_CIS: Attagene CIS-FACTORIAL HepG2 Assay for M06 Transcription Factor (Internal Marker) (AID 2282950)
Settings: HepG2 Attagene CIS-FACTORIAL M06 internal marker reporter; actives raise or lower the signal
How it was run: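 One of many multiplexed endpoints: HepG2 reporter mRNA after 24 h dosing, detected by RT-PCR and capillary electrophoresis fluorescence; gain or loss of signal analysed against DMSO.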

Row | SMILES | outcome | AC50
40 | COc1cc(-c2ccc(N)c(OC)c2)ccc1N | inactive | –
41 | CCSC(C)CC1CC(=O)C(C(CC)=NOC/C=C/Cl)=C(O)C1 (stereo not given) | inactive | –
42 | CC(=O)C=C(C)C | inactive | –
43 | CCC(=O)c1ccccc1 | inactive | –
44 | CN(C)N=O | inactive | –
45 | CCc1ccccc1N | inactive | –
46 | BrCCBr | inactive | –
47 | C[C@]12CC[C@H](O)CC1=CC[C@@H]1[C@@H]2CC[C@]2(C)C(=O)CC[C@@H]12 | inactive | –
48 | Nc1cccc2ccccc12 | inactive | –
49 | O=Cc1cccc(Oc2ccccc2)c1 | inactive | –
50 | O=CC=O | inactive | –
51 | CCC[CH2][Sn]([CH2]CCC)([CH2]CCC)[O]C(=O)c1ccccc1 | inactive | –
52 | O=[N+]([O-])c1ccc2c3c(cccc13)CC2 | inactive | –
53 | C[C@H]1O[C@@H](O[C@H]2[C@@H](O)C[C@H](O[C@H]3[C@@H](O)C[C@H](O[C@H]4CC[C@@]5(C)[C@H](CC[C@@H]6[C@@H]5CC[C@]5(C)[C@@H](C7=CC(=O)OC7)CC[C@]65O)C4)O[C@@H]3C)O[C@@H]2C)C[C@H](O)[C@@H]1O | inactive | –
54 | O=C/C=C/c1ccccc1 | inactive | –
55 | Clc1ccc(C2(Cn3cncn3)CC(Br)CO2)c(Cl)c1 (stereo not given) | inactive | –
56 | Clc1ccc(COC(Cn2ccnc2)c2ccc(Cl)cc2Cl)cc1 (stereo not given) | inactive | –
57 | CCCCCCCCC(=O)NCc1ccc(O)c(OC)c1 | inactive | –
58 | Nc1ccc(-c2ccc(N)c(Cl)c2)cc1Cl | inactive | –
59 | CCC1(c2ccc(N)cc2)CCC(=O)NC1=O (stereo not given) | inactive | –

Row | SMILES | outcome | AC50
60 | Oc1ccc(-c2ccccc2)cc1 | inactive | –
61 | CCCCCCCCCl | inactive | –
62 | CC(=O)[O][Hg][c]1ccccc1 | inactive | –
63 | O=C(O)C(Cl)(Cl)Cl | inactive | –
64 | CC(C)(c1ccccc1)c1ccc(O)c(C(C)(C)c2ccccc2)c1 | inactive | –
65 | COC[C@H](C)N(C(=O)CCl)c1c(C)csc1C | inactive | –
66 | CC(=[OH+])/C=C(/C)[O-].CC(=[OH+])/C=C(/C)[O-].CC(=[OH+])/C=C(/C)[O-].[Fe] | inactive | –
67 | CCCCCCCCc1ccc(O)cc1 | inactive | –
68 | C[C@H]1CCCC(=O)CCC/C=C/c2cc(O)cc(O)c2C(=O)O1 | inactive | –
69 | O=C(O)C(F)(F)C(F)(F)C(F)(F)C(F)(F)C(F)(F)C(F)(F)C(F)(F)C(F)(F)C(F)(F)C(F)(F)F | inactive | 76.2 µM (active)
70 | Cc1ccc2ccccc2c1C | inactive | –
71 | O=S(=O)(c1ccc(Cl)cc1)c1ccc(Cl)cc1 | inactive | –
72 | CC(C)(C)c1cc(O)ccc1O | inactive | –
73 | COC(=O)Cc1ccccc1 | inactive | –
74 | COC(=O)c1sccc1S(=O)(=O)NC(=O)Nc1nc(C)nc(OC)n1 | inactive | –
75 | O=C(O)C(F)(F)C(F)(F)C(F)(F)C(F)(F)C(F)(F)C(F)(F)F | inactive | –
76 | N#CCCO | inactive | –
77 | C[C@]12CCC(=O)C[C@@H]1CC[C@@H]1[C@@H]2CC[C@]2(C)[C@@H](O)CC[C@@H]12 | inactive | –
78 | CCc1ccccc1C | inactive | –

Reference: PubChem BioAssay (EPA / NIEHS)
